According to PubChem BioAssay (NCATS):
Inconclusive results are not listed. A number with no mark means an inactive call. Activity calls are given as the source filed them. Calls follow the shape of the full dose curve; tested in HEK293 reporter line.

test: qHTS for Inhibitors of the Functional Ribonucleoprotein Complex (vRNP) of Lassa (LASV) Arenavirus: LASV Primary Screen - GLuc reporter signal (AID 1347082); settings: LASV minigenome vRNP, Gaussia luciferase reporter; series mostly up to 57.5 µM; activity change, negative = inhibition: at the top concentration; also: nearly all actives have a fitted effect of over 60% in size
% is scaled to controls: 0 for no effect and ±100 for the full control effect.

SMILES	Potency	activity change, negative = inhibition [%]
CC1(C)O[C@H]2CC(=O)OC[C@]23[C@H]2CC[C@@]4(C)[C@H](c5ccoc5)OC(=O)[C@H]5O[C@]54[C@]2(C)C(=O)C[C@@H]13	inactive	–
Cc1ccc(S(=O)(=O)NC(=O)NC2CCCCCCC2)cc1	–	9.11
C=C[C@H]1CN2CC[C@H]1C[C@H]2[C@H](O)c1ccnc2ccc(OC)cc12	–	-3.34
CC(=O)SCC(CC(=O)c1ccc(C)cc1)C(=O)O (configuration not stated)	–	-0.8
CCC1=C(C)CN(C(=O)NCCc2ccc(S(=O)(=O)NC(=O)NC3CCC(C)CC3)cc2)C1=O (configuration not stated)	inactive	–
Nc1ncnc2nc[nH]c12	–	4.16
O=C(O)CCCCC1CCSS1 (configuration not stated)	–	5.99
CCCCCCCCCCCCSCCOCCO	–	1.69
CCCCCC=CCC=CCCCCCCCC(=O)OCC	–	-3.49
CN[C@@H]1[C@@H](O)[C@@H](O[C@@H]2[C@H](O)[C@H](O[C@H]3OC(CN)=CC[C@H]3N)[C@@H](N)C[C@H]2N)OCC1(C)O (some centres not stated)	–	8.51
CC(=O)c1cc2ccccc2s1	–	-2.43
CC(=O)Nc1c(I)cc(I)c(C(=O)O)c1I	–	-4.23
O=C(/C=C/c1ccccc1)OCc1ccccc1	inactive	–
CO[C@@]1(NC(=O)C(C(=O)O)c2ccc(O)cc2)C(=O)N2C(C(=O)O)=C(CSc3nnnn3C)CO[C@@H]21 (some centres not stated)	–	0.818
FC1(F)C(F)(F)C(F)(F)C2(F)C(F)(F)C(F)(F)C(F)(F)C(F)(F)C2(F)C1(F)F (configuration not stated)	–	-0.533
Cc1ccc(Nc2nccc(N(C)c3ccc4c(C)n(C)nc4c3)n2)cc1S(N)(=O)=O	–	-3.28
CN(C)C(=O)Oc1ccc[n+](C)c1	inactive	–
